From PubChem
CYP2C9 inh: blocks human cytochrome P450 2C9; CYP2C9 Supersomes, luciferin-H conversion, luminescence; inhibition, % at 5 µM; hit rate 20% among 96,000;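 active means blocking of liver enzyme CYP2C9 beyond about 50% at 5 µM, limit read from the data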
Target sequence (P11712 whole entry, looked up): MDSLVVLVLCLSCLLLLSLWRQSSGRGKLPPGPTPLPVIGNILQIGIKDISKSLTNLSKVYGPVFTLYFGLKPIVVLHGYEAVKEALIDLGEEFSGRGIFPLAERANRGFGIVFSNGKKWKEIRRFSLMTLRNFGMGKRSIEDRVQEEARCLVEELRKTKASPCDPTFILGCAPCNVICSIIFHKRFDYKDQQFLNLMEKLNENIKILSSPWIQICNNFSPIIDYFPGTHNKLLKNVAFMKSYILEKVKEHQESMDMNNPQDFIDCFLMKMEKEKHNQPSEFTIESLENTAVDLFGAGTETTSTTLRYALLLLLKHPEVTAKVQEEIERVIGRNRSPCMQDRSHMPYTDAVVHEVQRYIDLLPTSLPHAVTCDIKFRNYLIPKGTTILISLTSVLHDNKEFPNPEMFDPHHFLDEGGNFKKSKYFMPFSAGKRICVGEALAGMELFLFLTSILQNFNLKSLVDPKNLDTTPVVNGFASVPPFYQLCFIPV
CYP2C9 act: CYP2C9 (human) activation. recombinant CYP2C9, luciferin-H conversion, luminescence; active compounds read high; factor 1 = untreated enzyme, 0 = blocked. activation factor at 5 µM. hit rate 1.4% among 96,000. AID 1024;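 active means activation factor of 2 or more for CYP2C9 at a 5 µM dose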;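 further: 0 = sulfaphenazole-blocked wells and 1 = vehicle-only wells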
CYP2C19 inhib: blocks human cytochrome P450 2C19; CYP2C19 Supersomes, luciferin-H EGE luminescence, 30 min; inhibition, % at 5 µM; hit rate 21% among 96,000;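 active means CYP2C19 inhibition above a set limit at 5 µM in the primary screen, cut at about 50% in these data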;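 further: plate controls were negative control wells for no effect and 2.5 mM tranylcypromine positive control for full effect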
CYP2C19 activ: activators of human cytochrome P450 2C19 | P33261 | recombinant CYP2C19, luciferin-H EGE luminescence; active compounds read high; 0 = fully inhibited enzyme, 1 = untreated enzyme | activation factor at 5 µM | 96,000 tested, under 10 active | AID 1025;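 active means activation factor of at least 2 at 5 µM in the primary screen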;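 further: 0 = wells with 2.5 mM tranylcypromine and 1 = vehicle-only wells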
Cav32 inh: human Cav3.2 channel inhibition, primary screen | B-score at 10 µM | Cav3.2-expressing cells, Fluo-4 calcium fluorescence FDSS; active compounds read low | hit rate 4% among 100,000 | AID 449739;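 active means single-dose well whose peak fluorescence ratio is a statistical outlier from its plate by either plate-standardised score or position-corrected B-score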
Active calls of the source: *; x = no result shown. Shown are actives, neighbours in structure and some others; about 27% of the full set was active somewhere.

SMILES | CYP2C9 inh | CYP2C9 act | CYP2C19 inhib | CYP2C19 activ | Cav32 inh
Cc1ccc(S(=O)(=O)N2CCC(C(=O)OCC(=O)N3CCc4ccccc43)CC2)cc1 | -9 | 1.1 | -3 | 1 | 0.57
CCOc1ccc(-c2cc(C(=O)NCCCN3CCN(CC)CC3)c3ccccc3n2)cc1 | 19 | 0.8 | -7 | 1.1 | 1
CC1(c2cc([N+](=O)[O-])cc([N+](=O)[O-])c2)CC(C)(C)N(C(=O)c2ccccc2)c2ccccc21 (stereo unspecified) | 10 | 0.9 | -8 | 1.1 | 0.22
COc1ccc(-c2cc(C(=O)N/N=C/c3ccc(OC)c(COCC(F)(F)C(F)F)c3)c3ccccc3n2)c(OC)c1 | 88* | 0.1 | 79* | 0.2 | -2.1
CC(C)(C)NCC1(CO)SC(N)=NC1=O (stereo unspecified) | -18 | 1.2 | -10 | 1.1 | 0.45
CC(C)NC(=O)c1cc(-c2ccc(Br)cc2)on1 | 3 | 1 | -9 | 1.1 | 1.3
COc1ccccc1-c1nc(-c2ccncc2)no1 | 23 | 0.8 | 89* | 0.1 | 0.0065
Cc1cc([N+](=O)[O-])cnc1NC(C)c1ccccc1 (stereo unspecified) | 50 | 0.5 | 65* | 0.4 | -3.6
COc1ccc(CSc2nc(C)cc(=O)[nH]2)cc1 | 36 | 0.6 | 32 | 0.7 | 0.66
CC(=O)NCCC(=O)Nc1cc(F)ccc1C | 3 | 1 | -2 | 1 | -0.88
c1ccc2c(c1)Cc1cc(CN3CCOCC3)ccc1-2 | 15 | 0.8 | 62* | 0.4 | 0.31
Cc1nc2ccccn2c1C(=O)NCc1cccnc1 | 9 | 0.9 | 49 | 0.5 | 0.042
O=C(Cn1cnc2ccccc2c1=O)c1ccc2ccccc2c1 | 13 | 0.9 | 29 | 0.7 | -0.32
CCCn1c(SCC#N)nc2c(c1=O)C1(CCCC1)Cc1ccccc1-2 | 34 | 0.7 | 9 | 0.9 | -4.2*
c1ccc(CCn2c(C3CC3)nc3ccccc32)cc1 | 66* | 0.3 | 98* | 0 | -0.31
O=C(CN1CCOCC1)Nc1scc(-c2ccccc2)c1C(=O)N1CCOCC1 | 32 | 0.7 | 25 | 0.8 | 1.1
COc1ccc(CN(Cc2cccnc2)C(=S)NCCc2ccccc2)cc1OC | 94* | 0.1 | 96* | 0 | -0.5
Cc1ccc(OCCCC(=O)Nc2nccs2)cc1 | 55* | 0.5 | 54* | 0.5 | -0.54
CCC(C)N(CC(=O)NCc1ccc(OC)cc1)C(=O)c1csnn1 (stereo unspecified) | -6 | 1.1 | 19 | 0.8 | 0.025
COc1cccc(NC(=O)c2nc3ncccn3n2)c1 | -95 | 2* | -16 | 1.2 | -0.0098
Cc1n[nH]c(C)c1N=Nc1cc(Cl)ccc1Cl | 28 | 0.7 | 31 | 0.7 | -0.21
CNS(=O)(=O)c1cnccc1N1CCN(c2cccc(Cl)c2)CC1 | 48 | 0.5 | 58* | 0.4 | -0.18
Cc1ccc(S(=O)(=O)N(CC(O)CN2C(=O)NC(C)(C)C2=O)c2ccccc2)cc1 (stereo unspecified) | 14 | 0.9 | 32 | 0.7 | -0.82
Cc1ccc(C)c(NC(=O)CCc2ccc(S(=O)(=O)NC3CCCCC3)cc2)c1 | 76* | 0.2 | 84* | 0.2 | -2.6
COc1ccc(C(c2nnnn2Cc2ccccc2)N2CCN(C(=O)c3ccco3)CC2)cc1 (stereo unspecified) | 49 | 0.5 | 30 | 0.7 | 0.41
SMILES | CYP2C9 inh | CYP2C9 act | CYP2C19 inhib | CYP2C19 activ | Cav32 inh
O=C(COC(=O)c1ccc(S(=O)(=O)NCc2ccco2)cc1)Nc1ccccc1OC(F)F | 76* | 0.2 | 5 | 1 | -1.8
CCc1[nH]nc2c1C1(C(=O)N(Cc3ccccc3)c3ccccc31)C(C#N)=C(N)O2 (stereo unspecified) | 88* | 0.1 | 85* | 0.1 | -1.6
CCOC(=O)c1c(NS(=O)(=O)c2ccc(Br)cc2)sc2c1CCC2 | x | x | x | x | -8.5*
CC(=O)C1C(c2ccco2)c2c(noc2C)CC1(C)O (stereo unspecified) | 4 | 1 | -5 | 1.1 | x
O=C(CN(Cc1ccc(F)cc1)S(=O)(=O)c1ccccc1)N1CCCCC1 | 45 | 0.5 | 65* | 0.3 | 0.14
COc1ccc(OCCSc2nnc(CCNC(=O)c3ccc(OC)cc3)n2C)cc1 | 24 | 0.8 | 11 | 0.9 | 0.35
Oc1ccc(-c2nc3ccccn3c2NCc2ccco2)cc1 | 77* | 0.2 | 24 | 0.8 | 0.11
CCn1c(=O)c2c3c(sc2n(C)c1=O)CCC3 | 2 | 1 | 1 | 1 | 1.3
CCc1nc(N)c(C#N)c(-c2ccc(F)cc2)c1C | 4 | 1 | 36 | 0.6 | -0.04
CCC(C)NS(=O)(=O)c1ccc(OCC(=O)Nc2ccc3c(c2)OCCO3)cc1 (stereo unspecified) | 60* | 0.4 | 40 | 0.6 | -0.28
CN1CCN(c2cc3c(c4c2[nH]c2ccccc24)C(=O)CC(C)(C)C3)CC1 | 78* | 0.2 | 61* | 0.4 | x
O=C1c2ccccc2-c2onc3ccc(NCc4ccco4)c1c23 | 88* | 0.1 | 55* | 0.4 | -4.1*
C=CCN(CC(=O)c1sc(C(=O)OCC)nc1C)c1cccc(Br)c1 | x | x | x | x | -2.2
O=C(Nc1ccccc1)C1=C(N2CCOCC2)/C(=C/c2cccnc2)CC1 | 67* | 0.3 | 87* | 0.1 | 0.049
C/C(Cl)=C/CSc1nnc2n(N)c(=O)c3ccccc3n12 | -6 | 1.1 | -15 | 1.2 | 1.1
Cc1ccc(S(=O)(=O)C(C#N)c2nc3ccccc3nc2N2CCCC2)cc1 (stereo unspecified) | 55* | 0.5 | 87* | 0.1 | -3.6
CCC(=O)N1CCc2cc(S(=O)(=O)CCC(=O)NCCc3ccccc3)ccc21 | 50* | 0.5 | 35 | 0.7 | 2
COc1cccc(CNc2nn[nH]n2)c1OC | -11 | 1.1 | 13 | 0.9 | 0.18
COc1ccc2nc(NC(=O)CN3CCOCC3)sc2c1 | 26 | 0.7 | -3 | 1 | 0.47
Cc1cccnc1Nc1nc(-c2ccc(O)c(O)c2)cs1 | 76* | 0.2 | 66* | 0.3 | 2.4
Cc1ccc(C2=CC(c3cccs3)n3nnnc3N2)cc1 (stereo unspecified) | 82* | 0.2 | 97* | 0 | x
COc1ccc(OC)c(S(=O)(=O)N2CCC(C(=O)Nc3ccc(C)c(C)c3)CC2)c1 | -145 | 2.5* | 29 | 0.7 | -7.2*
CC(C)(C)c1cc(S(=O)(=O)CCc2ccccn2)cc(C(C)(C)C)c1F | 44 | 0.6 | 24 | 0.8 | -4*
OCC#Cc1cnc2ccccc2c1 | 15 | 0.8 | 27 | 0.7 | 0.42
O=C(CCNc1ccc(F)c(Cl)c1)c1ccco1 | 20 | 0.8 | 32 | 0.7 | -1.6
COc1ccc(CN(C(=O)CN2C(=O)COc3ccccc32)C2CCCC2)c(OC)c1 | 44 | 0.6 | 44 | 0.6 | -0.81
O=C1CSC(c2c(F)cccc2Cl)N1c1cccc(F)c1 (stereo unspecified) | -107 | 2.1* | 20 | 0.8 | -1.9
C(=N\n1cnnc1)/c1ccc(N2CCOCC2)cc1 | 65* | 0.3 | 88* | 0.1 | 0.49
COC(=O)c1ccc(NC(=O)CN(c2ccc(OC)cc2)S(C)(=O)=O)cc1 | 67* | 0.3 | 15 | 0.8 | -0.22
